Source: PubChem BioAssay
proKLK7 act – activates the human kallikrein-7 zymogen | activation, % at 7 µM | purified proKLK7, EDANS-DABCYL substrate fluorescence; 100% is mature enzyme control, 0% vehicle | 370,000 compounds, 0.9% hits;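 active = activation above the mean of all tested compounds plus 3 SD, computed per campaign excluding outliers beyond control limits, cut at about 13% in these data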
FAS TE block – FAS thioesterase (human) inhibition; 360,000 compounds, 0.67% hits; inhibition, % at 15 µM; recombinant FAS-TE, OMFH fluorogenic substrate, fluorescence endpoint; P49327;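 active = compounds whose normalised, plate-corrected inhibition of enzyme fluorescence in the single-dose primary screen is 50% or more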
ADAM17 inh – inhibits human ADAM17. 370,000 compounds, 0.83% hits. inhibition, % at 6.95 µM. P78536. recombinant ADAM17, EDANS/DABCYL FRET peptide cleavage. AID 720648;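 active = inhibition above the mean of compounds lying between control limits plus 3 SD, set per campaign, cut at about 8.5% in these data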
ADAM10 inh – ADAM10 inhibition, QFRET primary screen. 370,000 compounds, 0.62% hits. inhibition, % at 7 µM. O14672. recombinant ADAM10, EDANS/DABCYL FRET peptide cleavage, 3 h;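 active = inhibition above a per-campaign cutoff equal to the mean of compounds falling between control-based bounds plus 3 SD, cut at about 20% in these data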
Target sequence (O14672 214-748 limits assumed): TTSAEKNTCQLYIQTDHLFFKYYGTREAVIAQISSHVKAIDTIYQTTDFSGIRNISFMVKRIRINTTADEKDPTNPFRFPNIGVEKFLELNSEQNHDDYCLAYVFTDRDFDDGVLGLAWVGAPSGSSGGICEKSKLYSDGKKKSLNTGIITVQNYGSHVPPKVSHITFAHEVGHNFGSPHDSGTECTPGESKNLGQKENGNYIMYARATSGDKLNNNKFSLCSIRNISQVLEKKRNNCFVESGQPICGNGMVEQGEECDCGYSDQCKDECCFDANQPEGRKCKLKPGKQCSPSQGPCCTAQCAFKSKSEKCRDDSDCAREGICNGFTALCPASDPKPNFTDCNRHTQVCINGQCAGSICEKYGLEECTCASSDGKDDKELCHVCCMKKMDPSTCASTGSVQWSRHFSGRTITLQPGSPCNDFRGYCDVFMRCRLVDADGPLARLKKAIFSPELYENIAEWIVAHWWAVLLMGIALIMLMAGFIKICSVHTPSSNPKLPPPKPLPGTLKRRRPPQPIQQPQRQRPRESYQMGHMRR
GRIN3A LBD mod – NR3A (human) ligand-binding domain modulation | AID 1259313 | 340,000 compounds, 2.5% hits | NR3A LBD differential scanning fluorimetry, Tm shift; 0% = protein alone, 100% = glycine-bound protein | Tm shift relative to glycine control, % at 25 µM;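 active = melting temperature shift of at least 10% of the positive control shift, at one fixed dose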
Numbers stand for hits; - = inactive; . = not tested or not shown. Hits are enriched below; roughly 4.6% of the tested compounds scored in any of these assays.

SMILES | proKLK7 act | FAS TE block | ADAM17 inh | ADAM10 inh | GRIN3A LBD mod
O=C(OCC#CCSc1nnc(-c2cccc3ccccc23)o1)c1ccccc1F | . | . | - | - | .
Cc1ccc2nc(SCC(=O)c3c(C)[nH]c4ccccc34)[nH]c2c1 | - | - | - | - | 12
COc1ccc2nc(NC(=O)c3cc(C)oc3C)sc2c1 | - | - | - | - | -
O=C(Nc1cc(C(F)(F)F)ccc1N1CCOCC1)c1cccs1 | - | - | - | - | -
COc1ccc(CN2C(=O)CCCC2(C)c2nnnn2-c2c(C)cccc2C)cc1OC (stereo unspecified) | - | . | - | - | .
COCCN=C1S/C(=C\c2cc(C)n(-c3ccc(F)cc3F)c2C)C(=O)N1C | . | . | - | - | .
Cc1ccc(CC(=O)NCCCn2ccnc2)cc1 | - | - | - | - | -
CCC/C(=N\NC(=O)CNC(=O)/C=C/c1ccco1)c1ccccc1 | - | - | - | - | 10
CC(CCC(C)C(C)(C)C)[C@@H]1CC[C@H]2C3C[C@H](OS(O)(=S)=S)[C@H]4C[C@H](OS(O)(=S)=S)[C@@H](OS(O)(=S)=S)C[C@]4(C)[C@H]3CC[C@]12C (stereo partly specified) (tested in a mixture with another compound) | . | 81.4 | . | . | -
C#CCOCCOCCOCCNc1nc(N2CCN(C(=O)CCCCCCCCCCNC(=O)[C@H]([C@@H](C)CC)n3cc(CCCCN=C(N)N)nn3)CC2)nc(N2CCN(C(=O)CCCCCCCCCCNC(=O)[C@H](CO)n3cc(CCCCCN)nn3)CC2)n1 | . | - | . | . | 17
Cc1ccc(-n2nnnc2SCC(=O)Nc2nc(-c3ccc(F)cc3)cs2)cc1C | - | - | - | - | 30
COc1ccc(NC(=O)Cc2csc(NC(=O)Nc3ccccc3OC)n2)cc1 | - | - | - | - | .
COC(=O)[C@H](C(C)C)N(CCCc1cn(CC2CCCCC2)nn1)S(=O)(=O)c1ccccc1Br | - | . | - | - | .
CCOc1ccc(C(=O)N/N=C/c2ccc(SC)cc2)cc1 | - | - | - | - | -
Cc1ccccc1NC(=O)CSc1nc(O)cc(=O)n1C | - | - | - | - | 12.5
CCCN(CCC)Cc1c(C(=O)N/N=C/c2ccco2)nnn1-c1nonc1N | - | - | - | - | -
CCn1c(=S)sc2c(=O)n(-c3ccccc3)c(SC)nc21 | - | - | - | - | -
Cc1ccc(NC(=S)N(Cc2cccc(Br)c2)CC2CCC(C(=O)O)CC2)cc1 (stereo unspecified) | - | - | - | - | 13
Cc1ccccc1CN1CCCCC(NC(=O)Nc2ccccc2-c2ccccc2)C1=O (stereo unspecified) | - | . | - | - | .
NC(=O)CC[C@H](NC(=O)c1ccc(F)cc1)C(=O)OCC(=O)Nc1c(F)c(F)c(F)c(F)c1F | - | - | - | - | 12
OC1(Cc2ccccc2)CCN(c2ncnc3sccc23)CC1 | . | . | - | - | .
C/C(=N/Nc1ccccc1[N+](=O)[O-])c1ccc([N+](=O)[O-])cc1 | - | - | - | - | -
Cc1ccc(S(=O)(=O)N(CCC(=O)O)c2ccccc2)cc1 | - | - | - | - | 15
NC(=O)CSc1nc2scc(-c3ccc(Cl)cc3)c2c(=O)n1Cc1ccccc1 | - | - | - | - | 13
CCN(CC)C(=O)Nc1cnc2ccccc2c1 | - | - | - | - | -
SMILES | proKLK7 act | FAS TE block | ADAM17 inh | ADAM10 inh | GRIN3A LBD mod
O=C(Nc1nccs1)c1cccnc1Cl | - | - | - | - | -
Cn1c(=O)c2cc(S(=O)(=O)N3CCN(Cc4ccccc4)CC3)ccc2n(C)c1=O | - | . | - | - | .
Cc1ccc2nc(SCC(=O)c3c[nH]c4ccccc34)[nH]c2c1 | - | - | - | - | 15
COC(=O)[C@]1(CC(C)C)NC=C(C(=O)c2ccccc2)[C@@H]1c1cccc(C(F)(F)F)c1 | - | . | - | - | .
Cc1nc(C)c(-c2csc(Nc3ccc(F)cc3)n2)s1 | - | - | - | - | 15
CCCCOc1ccc(C(=O)Nn2cnnc2)cc1 | - | - | - | - | 14.2
O=C(COc1ccc(Cl)cc1Cl)Nc1ccc(C(=O)Nc2ccccc2C(=O)O)cc1 | - | - | - | - | 16
COc1ccccc1NC(=O)Nc1nc(CC(=O)Nc2cccc(F)c2)cs1 | - | - | - | - | 28
CCC(C)CNC(=O)CSc1nnc(-c2cccnc2)n1C1CCCCC1 (stereo unspecified) | - | . | - | - | .
O=C(Nc1cccc(Cl)c1)OCCN1CCCC12CCC(c1ccccc1)CC2 (stereo unspecified) | . | . | - | - | .
COc1cccc(NC(=O)CSc2nnc(NC(=O)c3ccco3)s2)c1 | - | - | - | - | -
CN1CCCCC(NC(=O)CCl)C1=O (stereo unspecified) | - | . | - | - | .
Cc1ccc(NC2=C(Cl)C(=O)OC2OC(=O)c2ccccc2)c(C)c1 (stereo unspecified) | - | - | - | - | -
Cc1cccc(Oc2coc3cc(O)ccc3c2=O)c1 | - | - | - | - | -
Cc1cccc(Nc2nnc(SCC(=O)c3ccc(O)cc3O)s2)c1 | - | - | - | - | 33
c1nc(NCc2ccc3c(c2)OCO3)c2cc(-c3ccc4c(c3)OCCO4)ccc2n1 | - | - | - | - | -
COc1cccc(CNC(=O)C2CCN(S(=O)(=O)N3CCCCC3)CC2)c1 | - | - | - | - | 13
COC(=O)[C@]12C[C@H](CC(=O)NCc3cccs3)C(=O)N(Cc3ccco3)C1=C[C@H](C1CCCC1)O[C@@H]2C | - | . | - | - | .
O=C(Nc1ccc(Cl)cc1)N(C1=NCCC1)c1ccc(OC(F)F)cc1 | - | - | - | - | 22.6
Cc1nc(NC(=O)c2ccco2)sc1C(=O)Nc1ccc(Br)cc1 | . | - | . | . | 15
O=c1c2ccccc2nnn1CSc1ccccc1F | - | - | - | - | 11
O=C(Cn1c(=O)oc2ccccc21)Nc1nc(-c2ccc(Br)cc2)cs1 | - | - | - | - | 14.6
C=CCN(C(=O)[C@@H](C1CC1)[C@@H](O)c1ccc(Cl)cc1)c1ccccc1 | - | . | - | - | .
O=C(Nc1ccccc1O)c1ccccc1O | - | - | - | - | 15
CC(Nc1nc2ncn(Cc3ccccc3)c2c(=O)[nH]1)C(=O)O (stereo unspecified) | - | - | - | - | 14.6
O=C(Nc1cccc(C(F)(F)F)c1)C(SCCO)c1ccccc1 (stereo unspecified) | - | - | - | - | -
O=C1NCCCc2c1no[n+]2[O-] | - | - | - | - | 11
Nc1nc(=S)[nH]c2c1C1(CCCCC1)Cc1ccccc1-2 | - | - | - | - | 13
